High-throughput results deposited in PubChem by Sanford-Burnham Center for Chemical Genomics.
Rows were chosen to be rich in hits. Some 28% of all compounds tested hit in one or more screens of this group.
CYP2C19 inh – inhibitors of human CYP2C19; P33261; CYP2C19 Supersomes, luciferin-H EGE luminescence, 30 min; inhibition, % at 5 µM; actives 21% (n = 96,000);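 active means CYP2C19 inhibition above a set limit at 5 µM in the primary screen, cut at about 50% in these data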
CYP2C9 inh – inhibitors of human CYP2C9. P11712. CYP2C9 Supersomes, luciferin-H conversion, luminescence. inhibition, % at 5 µM. actives 20% (n = 96,000). AID 777;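 active means blocking of liver enzyme CYP2C9 beyond about 50% at 5 µM, limit read from the data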
CYP2C19 activ – activators of human cytochrome P450 2C19; P33261; recombinant CYP2C19, luciferin-H EGE luminescence; stronger effect = higher value; 0 = fully inhibited enzyme, 1 = untreated enzyme; activation factor at 5 µM; 96,000 tested, under 10 active; AID 1025;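 active means activation factor of at least 2 at 5 µM in the primary screen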
Mac1 fbg inh – blocks human CD11b/CD18 adhesion to fibrinogen. AID 1497. K562 CD11b/CD18 adhesion to fibrinogen, ATPlite luminescence; Mn2+ added to activate the integrin. inhibition, % at 10 µM. P05107+P11215. actives 0.54% (n = 93,000);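 active means primary inhibition of 50% or more at 10 µM, then 40% or more on retest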
Target sequence (P05107 whole entry, looked up, other chains not shown): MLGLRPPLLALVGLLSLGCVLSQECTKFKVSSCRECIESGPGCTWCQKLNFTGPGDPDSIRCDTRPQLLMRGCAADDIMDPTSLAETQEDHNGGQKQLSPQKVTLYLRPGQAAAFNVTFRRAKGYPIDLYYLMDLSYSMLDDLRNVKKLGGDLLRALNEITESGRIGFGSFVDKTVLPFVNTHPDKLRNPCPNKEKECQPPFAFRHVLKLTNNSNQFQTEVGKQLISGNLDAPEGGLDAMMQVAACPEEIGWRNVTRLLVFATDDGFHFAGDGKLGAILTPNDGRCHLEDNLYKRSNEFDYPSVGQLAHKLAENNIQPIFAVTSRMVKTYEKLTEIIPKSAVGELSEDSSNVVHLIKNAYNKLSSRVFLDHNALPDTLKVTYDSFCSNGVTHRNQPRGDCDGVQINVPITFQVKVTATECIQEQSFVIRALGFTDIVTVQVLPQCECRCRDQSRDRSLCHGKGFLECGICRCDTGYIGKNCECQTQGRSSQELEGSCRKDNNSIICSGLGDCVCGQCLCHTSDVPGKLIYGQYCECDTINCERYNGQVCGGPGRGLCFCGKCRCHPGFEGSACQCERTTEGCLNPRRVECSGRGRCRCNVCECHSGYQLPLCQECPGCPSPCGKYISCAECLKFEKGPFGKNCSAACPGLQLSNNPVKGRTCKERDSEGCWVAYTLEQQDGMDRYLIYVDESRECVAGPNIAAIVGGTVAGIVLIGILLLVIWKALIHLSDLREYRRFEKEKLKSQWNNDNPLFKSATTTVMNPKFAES
CYP2C9 activ – CYP2C9 (human) activation | activation factor at 5 µM | recombinant CYP2C9, luciferin-H conversion, luminescence; stronger effect = higher value; factor 1 = untreated enzyme, 0 = blocked | P11712 | actives 1.4% (n = 96,000) | AID 1024;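 active means activation factor of 2 or more for CYP2C9 at a 5 µM dose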
Mac1 fbg enh – increases human CD11b/CD18 adhesion to fibrinogen; activation, % at 10 µM; actives 0.07% (n = 93,000); AID 1499; K562 CD11b/CD18 adhesion to fibrinogen, ATPlite luminescence; P05107+P11215;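 active means 10 µM primary screen giving 50% or more activity, confirmed by 40% or more on retest at that dose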
Of the large screens only hits and unclear results are named; the others gave an inactive call.

CCOC(=O)c1[nH]c(C)c(C(=O)Nc2cccc(Cl)c2C)c1C	none
O=C(COC(=O)c1cccnc1Nc1ccccc1F)NCc1ccc2c(c1)OCO2	none
O=C(NCCc1ccc(Cl)cc1)C1CCN(S(=O)(=O)N2CCCC2)CC1	none
Cc1ccc(SCc2noc(C(=O)NC(C)C)c2C(=O)O)cc1C	CYP2C9 inh 80.3 (no result: Mac1 fbg inh, Mac1 fbg enh)
CCOC(=O)N1CCN(C(=O)CSc2nnc(Cc3ccccc3)o2)CC1	none
CC(C)(c1ccccc1)c1ccc(OCCn2cnc3ccccc3c2=O)cc1	none
N#CCCn1nc(-c2ccc([N+](=O)[O-])cc2)cc1Nc1ccccc1NC(=O)C(F)(F)F	none (no result: CYP2C19 inh, CYP2C9 inh, CYP2C19 activ, CYP2C9 activ)
O=C(c1noc2c1CCCC2)N1CCOCC1	none
O=C(/C=C/c1ccc(OCc2ccccc2)c(OCc2ccccc2)c1)c1cccnc1	none (no result: CYP2C19 inh, CYP2C9 inh, CYP2C19 activ, CYP2C9 activ)
COCCNC(=O)CSc1nc2ccccc2c(=O)n1CCCC(=O)NCc1ccccc1	CYP2C9 inh 70
Cc1ccc(OC(=O)CCC(=O)OCCCC(F)(F)C(F)(F)F)cc1	none
O=C(O)c1cccc(COc2ccccc2Cl)c1	CYP2C19 inh 97, CYP2C9 inh 95
CC1(C)Cc2noc(N)c2C(C)(C)N1OC(=O)c1scc2c1OCCO2	CYP2C19 inh 51
Cn1c(Cl)c(C(=O)Nc2ccc(Cl)cc2)c2ccccc21	none
CCCNc1nc(C)c(C(C)=O)cc1C#N	none
S=C(NCCc1ccccc1)N1CCN(Cc2ccc(Cl)c(Cl)c2)CC1	none (no result: CYP2C19 inh, CYP2C9 inh, CYP2C19 activ, CYP2C9 activ)
Cn1c(SCC(=O)N2CCOCC2)nc(O)cc1=O	none
C=C(C)Cn1c(SCC(=O)O)nnc1-c1ccccc1	none
CCN1CCN(S(=O)(=O)c2ccc(S(=O)(=O)N(CC)Cc3ccccc3)cc2)CC1	none (no result: Mac1 fbg inh, Mac1 fbg enh)
COC(=O)CC(NC(=O)c1ccc(C)cc1)c1ccc2c(c1)OCO2 (stereo unspecified)	CYP2C19 inh 78, CYP2C9 inh 68
CCCNC(=O)c1cnc(Sc2ncc(C(F)(F)F)cc2Cl)n1C	CYP2C9 inh 71
O=C(CSc1nccn1-c1ccccc1)NCc1ccc2c(c1)OCO2	CYP2C19 inh 100, CYP2C9 inh 98
O=C(C1CC1)N1CCc2cc(Br)cc(S(=O)(=O)N3CCN(c4ccccn4)CC3)c21	CYP2C19 inh 72, CYP2C9 inh 95
O=C(CSCC(=O)N1CCCCC1)OCC(=O)c1c[nH]c2ccccc12	CYP2C19 inh 69
Cc1ccc(Nc2nc(N)nc(CSc3nccn3C)n2)c(C)c1	none
O=C(NCCc1nc2ccccc2[nH]1)c1ccc(F)cc1	CYP2C19 inh 88, CYP2C9 inh 51
CCS(=O)(=O)N1CCCC(C(=O)NCCN2CCC(Cc3ccccc3)CC2)C1 (stereo unspecified)	none (no result: Mac1 fbg inh, Mac1 fbg enh)
O=C(Nc1ccccc1)c1ccc(N2CCN(c3ccccn3)CC2)c(S(=O)(=O)N2CCOCC2)c1	CYP2C19 inh 92, CYP2C9 inh 91
CC(=O)c1c(C(C)=O)c(C)n(NC(=O)c2ccc(Cl)cc2)c1C	none
COc1ccccc1CNc1nc2nc(C)c(Cl)c(=O)n2[nH]1	CYP2C9 inh 61.1
CC(=O)N1CCCc2cc(S(=O)(=O)NCCC3=CCCCC3)ccc21	CYP2C19 inh 53
Cc1ccccc1OCC(=O)NC(=S)Nc1ccc(N2CCOCC2)c(Cl)c1	none (no result: Mac1 fbg inh, Mac1 fbg enh)
Cc1ccc(NC(=O)COC(=O)c2sccc2C)cc1S(=O)(=O)N1CCOCC1	none (no result: CYP2C19 inh, CYP2C9 inh, CYP2C19 activ, CYP2C9 activ)
COc1ccc(OC)c(NC(=O)CC(NCCC2=CCCCC2)C(=O)O)c1 (stereo unspecified)	none
COc1ccc(N(C)C2=NS(=O)(=O)c3ccccc32)cc1	CYP2C19 inh 72
COc1ccc(-c2nc(C#N)c(NCc3cccnc3)o2)cc1OC	CYP2C9 inh 51 (no result: Mac1 fbg inh, Mac1 fbg enh)
O=S(=O)(NC1CCCCC1NCc1ccco1)c1ccccc1 (stereo unspecified)	none
O=C(OC1CCOC1=O)c1cc(-c2ccc(Cl)cc2)nc2ccccc12 (stereo unspecified)	none
Cc1ccc2c(Cl)c(C(=O)NCc3cccnc3)sc2c1	none
COc1ccc(OC)c(CN2CCN(c3ccccc3OC)CC2)c1	CYP2C19 inh 78
CC1Oc2ccccc2N(CC(=O)c2cccc(Cl)c2)C1=O (stereo unspecified)	CYP2C19 inh 96.9, CYP2C9 inh 92.8
Cn1c(SCC(=O)NC2CC2)nnc1-c1cccc(NC(=O)c2ccccc2F)c1	none (no result: Mac1 fbg inh, Mac1 fbg enh)
COc1ccc(C(OC(=O)c2cccs2)C(=O)NCC2CCCO2)cc1 (stereo unspecified)	CYP2C19 inh 63
COc1cc(CN(C(=O)c2ccco2)c2ccc(C)cc2)ccc1O	none
COc1ccc2c(c1OC)C(=O)OC2Nc1ncccc1C (stereo unspecified)	none (no result: Mac1 fbg inh, Mac1 fbg enh)
O=c1c2ccccc2nnn1CSc1nnc2sc3ccccc3n12	none
COc1ccc(CC(CC(=O)O)C(=O)Nc2ccccc2)cc1 (stereo unspecified)	none
Cc1ccc(NC(=O)C2CC(=O)N/C(=N/N=C/c3ccco3)S2)cc1C (stereo unspecified)	none (no result: CYP2C19 inh, CYP2C9 inh, CYP2C19 activ, CYP2C9 activ)
Nc1cc(OC(=O)c2cccs2)nn1S(=O)(=O)c1ccc(F)cc1	CYP2C9 inh 93
Cc1sc2ncnc(Oc3ccc(-n4ccnc4)cc3)c2c1C	CYP2C19 inh 100, CYP2C9 inh 99
c1ccc(-c2ccccc2-n2cnnn2)cc1	none
CC(=O)Nc1ccc(S(=O)(=O)Nc2nnc(C3CCCCC3)s2)cc1	none
CCN1C(=O)/C(=C/c2ccc(C)s2)NC1=S	CYP2C9 inh 59
CC(C)CC(c1nnnn1CCc1ccccc1)N1CCN(C(=O)c2ccco2)CC1 (stereo unspecified)	CYP2C19 inh 80.1, CYP2C9 inh 98.5
N#CC1=C(N)N(c2ccc(Br)cc2)C2=C(C(=O)CCC2)C1c1cccnc1 (stereo unspecified)	CYP2C9 inh 52
O=C(Nc1ccccc1)c1cccc(N2C(=O)CCC2=O)c1	none
CCOc1ccc2nc(NS(C)(=O)=O)sc2c1	none
Cc1cc(C(=O)CN2C(=O)c3ccccc3S2(=O)=O)c(C)n1-c1ccccc1	CYP2C19 inh 78.8, CYP2C9 inh 66.3
CCn1c(=O)cc(SCC(=O)Nc2cc(OC)c(OC)c(OC)c2)c2ccccc21	CYP2C19 inh 77, CYP2C9 activ 2.9
Cc1ccc(-c2noc(CSc3nnc(Cc4ccccc4)n3-c3cccc(C)c3)n2)cc1	CYP2C19 inh 82
O=C(NNC(=O)C1CC1c1ccccc1)Nc1cccc(Cl)c1 (stereo unspecified)	none
O=C(COC(=O)c1cccs1)NCCC1=CCCCC1	none (no result: CYP2C19 inh, CYP2C9 inh, CYP2C19 activ, CYP2C9 activ)
COCC(C)NS(=O)(=O)c1ccc(NC(=O)C(Cc2ccccc2)NC(N)=O)cc1 (stereo unspecified)	none
